# Bioassay records deposited in PubChem by National Center for Advancing Translational Sciences (NCATS).
# HEK cytotox – cytotoxic compounds in HEK 293 cells; actives 6.6% (n = 94,000); HEK 293 viability, ATP luminescence (CellTiter-Glo), 48-72 h; AID 1345083; Potency, µM (titrated, usually from 115 µM), without a hit: at the highest dose activity change, negative = cytotoxicity, usual class: inhibitors; further: nearly all actives have a fitted effect of over 60% in size
#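 Luminescence from cellular ATP, measured with CellTiter-Glo, indicates HEK 293 viability. Cells plated at 250 cells/well are treated with compound for 48 or 72 hr at 37 degree Celsius before reagent addition.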
# SNCA expr inh – SNCA gene expression inhibition | actives 0.17% (n = 140,000) | HEK-293 SNCA-luciferase knock-in, luminescence, 24 h | Potency, µM (titrated, usually from 57.2 µM), without a hit: top-dose activity change, negative = inhibition, actives largely listed as inhibitors | AID 1671194;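 further: plate controls were DMSO cells for no effect and cell-free wells for full effect; nearly all actives have a fitted effect of over 45% in size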
# FLuc inh – inhibitors of firefly (Photinus pyralis) luciferase; P08659; purified P. pyralis luciferase, luminescence, biochemical; Potency, µM (doses to about 115 µM), usual class: inhibitors; actives 2.5% (n = 76,000); AID 1347043; further: nearly all actives have a fitted effect of over 65% in size
# Target sequence (P08659 whole entry, looked up): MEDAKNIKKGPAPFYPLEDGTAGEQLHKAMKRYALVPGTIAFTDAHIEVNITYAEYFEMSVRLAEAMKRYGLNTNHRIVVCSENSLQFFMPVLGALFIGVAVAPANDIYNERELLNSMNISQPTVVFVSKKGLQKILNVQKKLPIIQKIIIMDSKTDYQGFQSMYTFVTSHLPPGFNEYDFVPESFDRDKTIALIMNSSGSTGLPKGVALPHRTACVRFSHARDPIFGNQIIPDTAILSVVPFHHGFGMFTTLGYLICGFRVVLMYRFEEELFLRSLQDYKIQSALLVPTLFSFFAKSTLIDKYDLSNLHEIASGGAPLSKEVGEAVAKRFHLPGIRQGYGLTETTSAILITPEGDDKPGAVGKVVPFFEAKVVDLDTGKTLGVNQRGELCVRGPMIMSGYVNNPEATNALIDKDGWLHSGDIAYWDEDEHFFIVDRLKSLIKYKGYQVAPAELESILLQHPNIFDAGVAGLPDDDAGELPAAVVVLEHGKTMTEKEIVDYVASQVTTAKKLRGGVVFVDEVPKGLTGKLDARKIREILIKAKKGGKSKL
#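 Purified P. pyralis luciferase (10nM final) in 50mM Tris acetate pH 7.5, 10mM Mg acetate, 0.01% Tween-20, 0.05% BSA with 10uM D-luciferin and 10uM ATP. Compounds titrated qHTS. Luminescence imaged on CCD.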
# NPR1 antag – antagonists of human natriuretic peptide receptor Npr1 | AID 1347048 | actives 1.6% (n = 76,000) | P16066 | Potency, µM (titrated, usually from 46.3 µM), for the others: top-dose activity change, negative = inhibition, most hits filed as inhibitors | HEK293 hNpr1 GloSensor cGMP, ANP-stimulated luminescence; calls by dose curve; further: nearly all actives have a fitted effect of over 60% in size
#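 Compound pre-incubated 30 min at room temperature on GloSensor-loaded HEK293 cells stably carrying hNpr1 and the pGS-40F cGMP biosensor. Stimulation uses hNppA at 0.1 nM final; luminescence is taken at baseline and 20 min post-agonist.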
# HEK293 viab – counter-screen for SNCA expression inhibitors: cell viability; actives 0.12% (n = 150,000); Potency, µM (top dose mostly 57.1 µM), for inactives: top-dose activity change, negative = cytotoxicity, actives largely listed as cytotoxic; HEK-293-SNCA-luc viability, GF-AFC fluorescence, 24 h;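 further: 0% = DMSO-treated cells and -100% = medium-only wells without cells; nearly all actives have a fitted effect of over 30% in size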
#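 HEK-293-SNCA-luc cells (1500/well) plated 24 h, then exposed 24 h to a dilution series; GF-AFC added 30 min at 37C, fluorescence 405/540 nm; normalised to medium-only and DMSO wells, Hill fit.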
# 3T3 cytotox – NIH 3T3 cell cytotoxicity. Potency, µM (titrated, usually from 96.7 µM), for inactives: top-dose activity change, negative = cytotoxicity, actives largely listed as inhibitors. NIH 3T3 viability, CellTiter-Glo ATP luminescence, 48-72 h. actives 4.3% (n = 94,000); further: nearly all actives have a fitted effect of over 55% in size
#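 Luminescent ATP readout (CellTiter-Glo, 10 min RT) after 48 or 72 hr compound exposure of NIH 3T3 cells seeded at 400 cells/well in 1536-well format; quantitative HTS.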
# An asterisk follows results filed as active; i = inactive; ? = inconclusive; . = not tested or not shown; ! = not confirmed by another sample; [ ] = another dose, or the depositor's remark. Rows were chosen to be rich in hits. Some 7.4% of all compounds tested hit in one or more screens of this group. Unless noted, the call rests on the fitted dose curve; in most records, active means well fitted curve in the direction sought with a large enough effect; inconclusive means small, poorly fitted or top-dose-only effect, or another doubt; inactive means no such curve, though single readings can be large; an effect the other way counts as inactive or inconclusive. Unless noted, on the % scale 0 is the no-effect control and ±100 the full control effect; potency means the concentration at half of the fitted maximal effect.
SMILES,HEK cytotox,SNCA expr inh,FLuc inh,NPR1 antag,HEK293 viab,3T3 cytotox
CCn1c(=O)c2ccnn2c2ccc(C(=O)NCCCOC(C)C)cc21,?,5%,i,-9%,10%,-11%
O=C(NCc1ccc(C(F)(F)F)cc1)C1CCCN(Cc2cccc(-c3cccs3)c2)C1 (stereo unspecified),?,?,.,.,?,11µM*
O=C(NCc1cccc(C(F)(F)F)c1)c1ccc2nc(-c3cccnc3)oc2c1,-29%,?,.,.,2%,-16%
O=C(NC1CCCC1)N1CCc2nc(C3CC3)nc(-c3ccc(Cl)cc3)c2C1,?,6%,.,.,-20%,?
CC(=O)N(C)C1(c2ccccc2)CCN(CCC[C@]2(c3ccc(Cl)c(Cl)c3)CCCN(C(=O)c3ccccc3)C2)CC1,.,1.7µM*,.,.,2.2µM*!,.
O=C(Nc1ccccc1F)NC1CCN(Cc2cccc(-c3ccc(F)c(F)c3)c2)CC1,?,.,.,.,.,11µM*
Cc1ccccc1CNC(=O)C1(c2ccc(NS(C)(=O)=O)cc2)CCCCC1,-29%,-6%,i,-1%,-4%,28µM*
Cc1cccc(OCC(=O)NCCn2cccc2-c2nc(-c3ccc4c(c3)OCO4)no2)c1,?,-7%,14µM*,-16%,?,?
COc1cc(CNC(=O)c2cc(-c3ccc(F)cc3)cc3ncn(C)c23)ccn1,?,24%[87.6 µM],?,-11%[70.6 µM],-11%[87.6 µM],?
COCCC(=O)N1CCCCC1c1noc(COc2ccc(C)cc2)n1 (stereo unspecified),-20%,58%,i,2%,6%,-21%
Cc1csc(Nc2ccc3c(n2)CN(CCOc2ccccc2)C(=O)CO3)n1,?,-15%[87.6 µM],i,-3%[70.6 µM],-8%[87.6 µM],?
COCCNc1ncccc1-c1noc([C@@H]2CCCN2Cc2ccncc2)n1,?,10%[87.6 µM],i,0%[70.6 µM],-15%[87.6 µM],-23%[174 µM]
O=C(C1CN(c2ccc(Cl)cc2)C(=O)N1)N1CCN(Cc2ccccc2)CC1 (stereo unspecified),25µM*,?,i,0%,-23%,?
O[C@@H]1C[C@@H](c2nc(-c3ccccc3)no2)N(Cc2ccccc2)C1,-13%[172 µM],79%[87.6 µM],i,-6%[70.6 µM],-1%[87.6 µM],?
Cn1cc(C(=O)N2CC(Oc3ccc(-c4nc(-c5ccccc5)no4)cc3)C2)cn1,-19%,24%,?,-1%,-2%,-4%
COc1cccc(-c2ccc(CN3CCCC(NC(C)=O)C3)cc2)c1 (stereo unspecified),?,87%,.,.,5%,-41%
CC1CCC2(CC1)OCC(C(=O)NCc1ccccc1F)N2C(=O)c1ccccc1F (stereo unspecified),79µM*,-20%,i,5%,-2%,-24%
CN1CCN(C(=O)c2ccc3nc(-c4cccnc4)oc3c2)CC1,-26%[172 µM],23%[87.6 µM],.,.,3%[87.6 µM],-9%[138 µM]
CCCCCC(=O)Nc1nc2c(s1)C[C@@H]1[C@](C)(CO)[C@H](O)CC[C@@]1(C)[C@@H]2CC(=O)N[C@@H](CO)CC(C)C,?,-22%,i,3%,-10%,79µM*
O=C([C@H]1CCCN1C(=O)Nc1ccccc1)N1CCCC(c2nc3ccncc3[nH]2)C1 (stereo partly specified),-4%,4%,.,.,-2%,-17%
COc1cc(NC(=O)c2ccc3c(c2)N(C)C2CCCCN2C3=O)cc(OC)c1OC (stereo unspecified),?,10%,i,-15%,3%[12.5 µM],32µM*
COc1ccc(CCNC(=O)c2nnn3c2COC(c2ccc(C)cc2)C3)cc1OC (stereo unspecified),?,-27%,i,-18%,8%,?
O=C(NCCc1ccc(F)cc1)C1CCCN(Cc2cccc(-c3cccs3)c2)C1 (stereo unspecified),28µM*!,.,.,.,.,?
Cc1ccc(NC(=O)N2Cc3[nH]cnc3C[C@H]2c2nc(-c3ccc4ccccc4c3)no2)cc1,?,101%,20µM*,-26%,-28%,?
CC(C)(C)C(=O)Nc1ccc2nc(SCc3ccccc3)sc2c1,.,97%,.,.,-8%,.
SMILES,HEK cytotox,SNCA expr inh,FLuc inh,NPR1 antag,HEK293 viab,3T3 cytotox
Cc1cccc(-c2cccc(CN3CCC(NC(=O)c4cccc(Cl)c4)CC3)c2)c1,28µM*,?,.,.,?,20µM*
N#Cc1cccc(CN(Cc2cccc(C#N)c2)[C@@H]2CO[C@H](CNC(=O)c3ccccc3)[C@H]2O)c1,79µM*,-28%,i,1%,-7%,?
c1ccc(NCC2CN(Cc3ccccn3)CC23CN(c2ccccc2)C3)cc1 (stereo unspecified),79µM*,2%[87.6 µM],i,-1%[70.6 µM],-6%[87.6 µM],?
Cc1ccc(NC(=O)c2cc(-c3ccc[nH]3)n[nH]2)cc1,-8%,43%,4µM*,-1%,8%,-14%
Clc1cccc(-c2cnc([C@@H]3COCCN3C3CCCCC3)[nH]2)c1,79µM*,10%[87.6 µM],i,-2%[70.6 µM],-7%[87.6 µM],?
COc1ccc(-c2cc(N3CCCN(C(=O)c4ccc(C)s4)CC3)n[nH]2)cc1,40µM*,9%,?,0%,?,?
CC(C)(C)C(=O)N1CCCC(C(=O)N2CCCC2c2nc3ccncc3[nH]2)C1 (stereo unspecified),-12%,6%,.,.,1%,-24%
COc1ccc(-c2cc(N3CCC(NC(=O)c4cccc(OC(F)(F)F)c4)C3)n[nH]2)cc1 (stereo unspecified),40µM*,2%,i,-10%,-13%,?
COc1ccc(C(=O)NC2CCN(c3cc(-c4ccc(F)cc4)[nH]n3)CC2)cc1,?,4%,i,-4%,-3%,-1%
COc1ccc(Cn2c(=O)c(C(=O)N3CCC(C#N)CC3)nc3cccnc32)cc1,-15%,1%,.,.,-17%,-26%
Cn1nc(C2CC2)cc1NC(=O)Cc1ccccc1,?,8%[87.6 µM],.,.,-5%[87.6 µM],-29%[138 µM]
CCOC(=O)[C@H]1C[C@]2(CCCCNC2=O)N(C(=O)Cc2ccc(OC)cc2)[C@H]1c1ccco1,-23%,.,.,.,.,?
N#Cc1cccc(CN2CCc3nc(C(=O)Nc4cccc(C(F)(F)F)c4)oc3CC2)c1,?,?,?,11µM*,-22%,?
COCCCNc1ccc2nnc(-c3ccc(C)cn3)n2n1,-8%[172 µM],23%[87.6 µM],i,-6%[70.6 µM],-9%[87.6 µM],89µM*
O=C(N[C@H]1[C@H](O)[C@H](O)C[C@@H]1c1ccc(C(F)(F)F)cc1)c1ccc2c(c1)OCCO2,?,0%[87.6 µM],?,0%[70.6 µM],?,100µM*
COc1ccc(CCNC(=O)c2nc3cccnc3n(CC(C)C)c2=O)cc1,?,-18%,.,.,-13%,45µM*
CCNC(=O)OC1CCN(C(=O)c2ccc3c(c2)OCCCO3)CC(=O)N(C)c2ccccc21 (stereo unspecified),-10%,.,.,.,.,?
COc1ccc(OC)c(C2CCN(c3ncncn3)C2)c1 (stereo unspecified),?,11%,i,4%,-16%,?
O=C(NCc1ccccc1)c1nc2c(o1)CCN(CC1CCCC1)CC2,?,18%[87.6 µM],i,-4%[70.6 µM],2%[87.6 µM],?
